# Assay results published in PubChem BioAssay AID2013 (Sanford-Burnham Center for Chemical Genomics, 2009).
# About 370 (0.13%) of roughly 290,000 compounds were called active.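 Rule for the calls: active = spots per cell inhibited over 60%, with over 100 cells counted and total cytoplasm intensity under 500,000; inconclusive = wells with under 100 cells, flagged as likely toxic; inactive = the rest.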 For the sample, actives were picked, then their nearest neighbours and some compounds at random. Entries with a potency or affinity are not part of this list.
# Target: G-protein coupled receptor 55 (Homo sapiens) (UniProt Q9Y2T6)
# Test: GPR55 antagonists blocking LPI-driven arrestin recruitment, primary screen, imaging, U2OS, beta-arrestin-GFP, LPI agonist (AID 2013);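 note: U2OS cells stably carrying GPR55 and arrestin-GFP stimulated by 5 µM LPI near EC80; imaged beta-arrestin-GFP aggregate spots per cell after agonist stimulation; plate controls were LPI-stimulated DMSO wells for no effect and DMSO wells without LPI for full effect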
# Conditions: U2OS GPR55 beta-arrestin-GFP translocation imaging, LPI antagonism; at 10 µM; active compounds read high
# G-protein coupled receptor 55 (Homo sapiens), sequence (Q9Y2T6 whole entry, looked up): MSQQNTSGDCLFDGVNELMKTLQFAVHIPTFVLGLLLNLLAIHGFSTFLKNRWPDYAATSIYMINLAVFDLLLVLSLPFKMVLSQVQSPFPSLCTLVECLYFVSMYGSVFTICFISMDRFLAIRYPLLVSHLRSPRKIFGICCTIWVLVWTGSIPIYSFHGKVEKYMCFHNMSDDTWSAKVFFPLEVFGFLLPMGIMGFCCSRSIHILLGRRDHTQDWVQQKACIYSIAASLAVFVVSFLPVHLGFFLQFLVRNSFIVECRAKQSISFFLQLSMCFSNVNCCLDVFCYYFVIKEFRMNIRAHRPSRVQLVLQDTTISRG
row,Structure (SMILES),inhibition
1,C#CCOCCOCCOCCNc1nc(N2CCN(C(=O)[C@H](CCC(=O)O)n3cc(C(N)CC(C)C)nn3)CC2)nc(N2CCN(C(=O)[C@H](Cc3ccc(O)cc3)n3cc(C(N)[C@H](C)CC)nn3)CC2)n1 (stereo partly drawn),13% (inactive)
2,Cc1ccc(NC(=O)C(OC(=O)c2ccccc2Cl)c2ccccc2)cc1Cl (stereo not drawn),13.2% (inactive)
3,CCCn1cc(S(=O)(=O)c2ccccc2)c(=O)c2cc(F)c(N3CCN(C)CC3)cc21,7.5% (inactive)
4,COC(=O)c1ccccc1NC(=S)NC(=O)c1ccc2c(c1)OCO2,7.9% (inactive)
5,COc1ccc(S(=O)(=O)N2CCCOC2CNC(=O)C(=O)NCc2cccnc2)cc1 (stereo not drawn),13.9% (inactive)
6,CCOC(=O)C1C(C(=O)OCC)C1(c1ccccc1)c1ccccc1 (stereo not drawn),94.1% (active)
7,CCc1nc(C)cn1S(=O)(=O)c1ccc([N+](=O)[O-])cc1,0.5% (inactive)
8,CC(NC(=O)C12CC3CC(CC(C3)C1)C2)c1ccc2c(c1)OCCO2 (stereo not drawn),3% (inactive)
9,Oc1oc(-c2ccc(Br)cc2)nc1C=Nc1ccc(Br)cn1,-0.2% (inactive)
10,CC(C)(C)C1=CC=C(C(C)(C)C)C(=O)C1=O,-11.4% (inactive)
11,Cc1ccc(NC(=S)N(CCCN2CCOCC2)Cc2ccccn2)cc1,9.5% (inactive)
12,COc1ccc(-n2ncc3c(=O)n(CC(=O)Nc4ccc5c(c4)OCCO5)cnc32)cc1,0.6% (inactive)
13,CCn1c(SCC(N)=O)nc2c(c1=O)C1(CCCC1)Cc1ccccc1-2,1.3% (inactive)
14,Cc1nc(-c2ccc([N+](=O)[O-])cc2)sc1C(=O)O,6.9% (inactive)
15,Cc1ccc(NS(=O)(=O)c2cccc(C(=O)O)c2)cc1S(=O)(=O)N1CCCCC1,5.9% (inactive)
16,C=CCNC(=O)/C(C#N)=C/c1ccccc1[N+](=O)[O-],13.3% (inactive)
17,COc1cc(/C=C/C(=O)OCN2C(=O)c3ccccc3C2=O)ccc1OC(F)F,0.4% (inactive)
18,CCCCCCSc1nc(O)c(C2OC(=O)c3c2ccc(OC)c3OC)c(=O)n1CC (stereo not drawn),2.6% (inactive)
19,Cc1cc(C(=O)CSc2nnnn2-c2ccc(O)cc2)c(C)n1C,3.7% (inactive)
20,CCc1nc(N2CCN(C(=O)c3ccco3)CC2)c2c3c(sc2n1)CCCC3,7.3% (inactive)

row,Structure (SMILES),inhibition
1,CCN(CC1COc2ccccc2O1)C(=S)Nc1ccc(F)cc1 (stereo not drawn),8.3% (inactive)
2,S=C(Sc1ccc(Cl)cc1)Sc1ccc(Cl)cc1,91.8% (active)
3,CCOC(=O)c1c(N)sc(N)c1C(=O)OCC,6.2% (inactive)
4,O=C(O)c1ccc2c(c1)S(=O)(=O)N=C1CCCCCN12,16.8% (inactive)
5,Cc1cc(C(=O)NN)c(C)o1,1% (inactive)
6,COC(=O)c1ccc(C#Cc2ccccc2)o1,-12.1% (inactive)
7,O=C(Cn1ncn2c(cc3ccccc32)c1=O)NCCc1cccs1,-4.4% (inactive)
8,Cc1onc(-c2ccc(Cl)cc2Cl)c1C(=O)/C=C/N(C)C,3.5% (inactive)
9,c1ccc(-c2nc(N3CCN(c4ccccc4)CC3)nc(-n3ccnc3)n2)cc1,24.6% (inactive)
10,CCOC(=O)C1=C(c2ccccc2)NC(=O)NC1c1ccc(OC)cc1OC (stereo not drawn),11.3% (inactive)
11,COc1ccc(OC)c(-n2c(=O)c3ccccc3c3ccccc3c2=O)c1,9.4% (inactive)
12,COc1ccccc1OC(=O)Nc1ccc(Cl)cc1,0.1% (inactive)
13,COc1ccc(N=Nc2nc(-c3ccccc3)c(-c3ccccc3)[nH]2)cc1,19% (inactive)
14,CC(=O)Nc1ccc(S(=O)(=O)NC(CC(=O)NCCc2ccccc2)C(C)C)cc1 (stereo not drawn),12.5% (inactive)
15,CCS(=O)(=O)c1ccc(-c2csc(-c3ccccc3)n2)c(Cl)c1Cl,31.4% (inactive)
16,COc1ccc(Br)cc1/C=N/Nc1cccc(C(=O)O)c1,1% (inactive)
17,CCc1nnc(NS(=O)(=O)c2ccc(NC(=O)/C=C/C(=O)O)cc2)s1,6.6% (inactive)
18,COC(=O)C1C(C(=O)OC)C1(c1ccccc1)c1ccccc1 (stereo not drawn),5.7% (inactive)
19,N=c1c2c(-c3ccccc3)c(-c3ccccc3)n(Cc3ccco3)c2ncn1Cc1ccccc1,70.9% (active)
20,CN(C)c1ccc(/C=N/n2c(COc3ccccc3)n[nH]c2=S)cc1,1.6% (inactive)

row,Structure (SMILES),inhibition
1,CSCCNC(=O)c1ccc2nc(C3CCCCC3)oc2c1,4.5% (inactive)
2,O=C(O)c1cccc(Nc2cc(Cl)c3nonc3c2[N+](=O)[O-])c1,-6.5% (inactive)
3,COc1ccc(N(C(=O)c2ccncc2)S(=O)(=O)c2ccc(F)cc2)cc1,-6% (inactive)
4,CC(Nc1c([N+](=O)[O-])c(=O)oc2ccccc12)c1ccccc1 (stereo not drawn),10.5% (inactive)
5,CCCCOC(=O)CSC(=S)N(C)Cc1cccs1,-12.9% (inactive)
6,O=c1[nH]ncn1-c1ccccc1,0.1% (inactive)
7,CC(C)(C)N(Cc1cc2ccccc2[nH]c1=O)C(=O)c1cccc([N+](=O)[O-])c1,-1.2% (inactive)
8,OC(CNCCc1ccc(C(F)(F)F)cc1)COc1ccc2ccccc2c1 (stereo not drawn),30.5% (inactive)
9,CC(NC(=O)CN1CCCC1)C12CC3CC(CC(C3)C1)C2 (stereo not drawn),-3.7% (inactive)
10,O=C1/C(=C/c2ccc([N+](=O)[O-])cc2)C=C(c2ccccc2)N1c1ccccc1,25.9% (inactive)
11,CNC(=O)c1ncoc1-c1ccc(Cl)cc1,12.3% (inactive)
12,CC(C)(C)c1nn(-c2ccccc2)c2[nH]c(=O)c(CNCc3ccco3)cc12,39.5% (inactive)
13,CCCN1C(=O)/C(=C/c2c(NCCCOCC)nc3c(C)cccn3c2=O)SC1=S,8% (inactive)
14,Cc1ccc(/C=N/NC(=O)c2nnn(-c3nonc3N)c2C(C)C)s1,4% (inactive)
15,COc1ccc(OC)c(-n2c(C)cc(/C=C3\C(=N)N4N=C(CC(=O)N5CCOCC5)SC4=NC3=O)c2C)c1,21.8% (inactive)
16,Cc1nc2ccccc2c2c1C(=O)N(C(C)C)C2=O,-5.2% (inactive)
17,CCCC(=O)Nc1nc(C)c(C(C)=O)s1,-16% (inactive)
18,Cc1csc(NC(=O)c2cccc(S(=O)(=O)N3CCN(C)CC3)c2)n1,5% (inactive)
